Whole data set: some 33,000 sequences, median “e-score” near -0.037, cut for the highest 2% near 0.34. The sample holds the highest values, similar sequences and a random draw of the others, so the mix is not that of the screen.
biological target: T1, GST-Rok (full length) (Bacillus subtilis subsp. subtilis str. …, UniProt O34857 1-191); experiment: protein binding microarray; Rok is a gene silencer of Bacillus subtilis; high values mean tight binding; conditions: protein: recombinant; tags: GST (pTH5325, pDEST15-Magic modified); dsDNA, one strand shown
T1 sequence: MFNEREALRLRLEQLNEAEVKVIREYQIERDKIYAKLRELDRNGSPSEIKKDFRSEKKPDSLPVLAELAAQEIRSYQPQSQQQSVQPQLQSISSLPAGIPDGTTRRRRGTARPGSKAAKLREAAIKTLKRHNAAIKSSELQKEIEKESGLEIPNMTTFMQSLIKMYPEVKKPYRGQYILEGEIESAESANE
Summary of the method: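 Every oligonucleotide joins a 25-mer constant primer to a 35-mer variable part drawn from a de Bruijn sequence of order 10, so each non-palindromic 8-mer appears at least 32 times and each palindromic 8-mer 16 times. The preference for every 8-mer is reported as a unitless, rank-based enrichment score (E-score). This score spans 0.5 for the most favored 8-mer to −0.5 for the most disfavored.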

Sequence | binding signal [E-score]
ACGTATCA | 0.0936
AGGTCACT | -0.137
CAATTACA | 0.189
CCGACTAA | 0.0388
GTATTAGA | 0.22
ATTAACAG | 0.0334
GAATGTAA | 0.21
GTTAGGTA | 0.191
AATTGGTC | 0.0556
CTACTGAA | 0.0898
AGCTACAT | 0.364
GTACTTTA | 0.377
CAGGTGCA | -0.198
CTACTACC | 0.303
AAACTCTT | 0.188
AGTATATC | 0.221
AGTTCCAT | 0.0525
ACTATAGA | 0.174
TACTCTGA | -0.0307
CTATACTA | 0.288
AACAGGCG | -0.0571
CCTAGAAA | 0.0461
CAAAGTTA | 0.0253
TCTACTCA | 0.206
GCTAGATA | 0.342

Sequence | binding signal [E-score]
ATATTATA | 0.425
ACTACCAT | 0.352
ACGTTCAA | -0.0397
CCGACCAA | -0.12
ACTTTTAT | 0.355
ACTACAAG | 0.22
ATATAATA | 0.452
ATACTTTA | 0.239
AACTTCAC | -0.0432
AATAAACG | 0.0748
CACTAAAA | 0.293
AGACTACA | 0.0935
AATCTTCG | 0.0665
GTTGAGGA | -0.0613
GTGCCAAA | -0.127
CAAAATAC | 0.351
GGATAGAA | 0.171
AAAAAATA | 0.314
ACATATAT | 0.378
GGTAGGTA | 0.304
ATGTTATC | 0.206
ATACACAT | 0.303
AGTATTAT | 0.358
CACTACCA | 0.221
ACCTTAAC | -0.0118

Sequence | binding signal [E-score]
AAGTCAAT | 0.226
ACTACTAA | 0.386
CCGCGTCG | 0.0351
AGAGACCT | -0.154
ATACGATC | 0.0843
CTCCATTC | 0.0472
CTATTTTA | 0.325
AGACTACT | 0.209
CCCAGCGC | -0.157
AGTCCCAT | -0.144
ATAATTAT | 0.268
ACAAGAAA | -0.0731
TACAAGTA | 0.288
AAAGGTTG | -0.0391
CACAAACA | 0.0611
ATCTCTAC | 0.0894
CCGGTAGA | 0.229
GGAAATAC | 0.101
AGAAAGAT | 0.0756
TAATACTA | 0.419
CGAAGCAA | -0.114
GTAATTTA | 0.355
TGGTAAAA | 0.354
CATAATAA | 0.252
GATTGCAA | 0.0926

Sequence | binding signal [E-score]
CAAAACTC | 0.0709
AGAATATA | 0.296
AGCGTGGG | -0.179
AAACTATT | 0.458
ATTCTACA | 0.42
AGTAATAC | 0.26
AGCGGTAT | 0.321
GCACTCAA | -0.134
CCAAAATA | 0.164
ATAATTCA | 0.21
AGTGGAGG | -0.0535
AGATAGTA | 0.347
CACTTTAG | -0.146
ATATTAAC | 0.298
CCCAGGCA | -0.18
GCAGGGAA | -0.158
GCATGCTA | 0.111
CTAGTTCA | 0.152
ATTCGAAA | 0.159
AAGATGGT | 0.0131
GGTACTAA | 0.138
CAGGAGAA | -0.111
ATAAATTG | 0.336
AGTTTCCA | 0.18
ATAGGAAG | 0.0173

Sequence | binding signal [E-score]
TACAAACA | 0.369
AAGGCGGT | -0.0994
ATATATAC | 0.396
CGTAGGTA | 0.347
GCCGTGAC | -0.176
CGAGTTTC | 0.0534
ATAGTTAG | 0.319
CTTACAAG | -0.114
CGATAGTA | 0.384
GGTGTCGA | -0.128
ATTACCTC | 0.167
GGCAGTAC | -0.0236
AAAAACTC | 0.0197
ACTAGTAC | 0.41
ATAAAATG | 0.203
GTGGGTAA | 0.142
GATTACTA | 0.2
AGGCTCGA | -0.0603
GAACCGAC | -0.0645
GCAGTCTA | 0.0175
CGATCTAA | -0.00615
GTATTTAA | 0.285
CGGTATAA | 0.28
AATGGAGT | 0.0603
ATCTAGTA | 0.408

Sequence | binding signal [E-score]
CTGGCAAA | -0.152
CCGCACCA | -0.082
AAATGCTC | -0.142
AGATTCAA | 0.0974
ATATACCC | 0.188
ACAACTCA | 0.097
ATATCTGC | 0.221
CTCTTCGC | 0.197
ATTCTACG | 0.18
GAGTTTCA | -0.16
CACATATG | 0.266
AGGACTAC | -0.0384
GAAACGGC | -0.103
TTATTGAA | -0.0458
ACAGAACC | -0.171
ATCTAATA | 0.313
CCAGTTTC | -0.0817
ACTAGTGG | 0.00757
ATAGATTC | 0.374
AGACAACG | -0.0674
CATAGTAG | 0.0836
CTACATAC | 0.269
CAATCTAC | 0.365
CGTAATAG | 0.318
TAACACTA | 0.284

Sequence | binding signal [E-score]
AACCGCCC | -0.131
AATTAATA | 0.256
CCTCAGTA | 0.0795
GGAAAATA | 0.37
ATACCATA | 0.286
CATATGAA | 0.0706
CACCTAAA | 0.131
AACCATAA | 0.0915
ACATAGTA | 0.306
AGTACTAG | 0.385
AGTGAAAC | -0.00421
ACTGCTAG | -0.0701
AATTTGGT | 0.177
CTACGGTA | 0.175
TGGTATAA | 0.349
TACTTCGA | 0.332
AGAGACAC | 0.0712
AGATGCAA | -0.00215
CATACATG | 0.143
ACTGCCGC | -0.152
AAATGTAT | 0.281
AGTTCTAC | 0.383

From publication PMC6212790, “How bacterial xenogeneic silencer rok distinguishes foreign from self DNA in its resident genome”
